Assay outcomes from PubChem.
Sampled rows, rich in hits. Any-hit rate of the full collection: about 4.7%.
ATXN viability = cell viability loss in ATXN counter-screen | S2 cells (HEK-293 line with an ATXN2-luciferase reporter) viability, CellTiter-Fluor protease fluorescence, 24 h | Potency, µM (titrated, usually from 56.7 µM), usual class: cytotoxic | actives 0.49% (n = 400,000) | AID 651635; note: nearly all actives have a fitted effect of over 40% in size
HepG2 tox = HepG2 cytotoxicity, counter-screen for TGF-b inhibitors | HepG2 CAGA-GFP viability, ATP luminescence, 18 h | actives 0.76% (n = 410,000) | AID 588856 | Potency, µM (top dose mostly 46.1 µM), most hits filed as cytotoxic
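CellTiter-Glo luminescence gave cytotoxicity after 18 hours at 37 degrees C. The cells were HepG2 CAGA-GFP in 1% FBS DMEM, stimulated with 500 pg/mL TGF-beta after compound addition. %Activity was normalised to no-cell wells (complete cell-killing) and DMSO (no toxicity), and curves were fitted and classified.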
D3 ag = agonists of human D3 dopamine receptor; P35462; D3R DiscoveRx beta-arrestin cells, luminescence, 90 min; max activation, %; actives 0.58% (n = 410,000); AID 652048; in the data active = max activation above about 30%
Target sequence (P35462 whole entry, looked up): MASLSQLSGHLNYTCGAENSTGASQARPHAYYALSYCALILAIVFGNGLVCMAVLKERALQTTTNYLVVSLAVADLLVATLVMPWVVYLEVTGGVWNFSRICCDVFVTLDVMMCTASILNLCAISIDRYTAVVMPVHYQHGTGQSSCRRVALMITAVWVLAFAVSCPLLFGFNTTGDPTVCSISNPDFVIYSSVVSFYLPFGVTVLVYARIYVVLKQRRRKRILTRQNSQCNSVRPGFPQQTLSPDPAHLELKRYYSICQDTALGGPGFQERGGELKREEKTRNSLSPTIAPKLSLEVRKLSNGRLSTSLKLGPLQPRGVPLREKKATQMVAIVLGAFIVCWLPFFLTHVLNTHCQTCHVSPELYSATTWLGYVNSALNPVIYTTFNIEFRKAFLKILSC
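Cells at 1500/well, incubated overnight, then treated with pinned compounds (dopamine as control) for 90 min at 37 degrees C. DiscoveRx reagent added for 30 - 60 minutes at room temperature; luminescence read.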
ATXN2 expr inh = inhibitors of ATXN2 expression. HEK-293 ATXN2-luciferase reporter, luminescence, 24 h. Potency, µM (titrated, usually from 57 µM), hits mostly inhibitors. actives 0.72% (n = 360,000). AID 1745845; note: nearly all actives have a fitted effect of over 55% in size
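ATXN2-luciferase reporter cells (luciferase flanked by upstream and downstream ATXN2 gene portions) were treated 24 h at 37 °C with compounds at up to 57 uM. SteadyGlo luminescence gave expression; GF-AFC fluorescence gave viability.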
D3 antag = antagonists of human D3 dopamine receptor; P35462; D3R cells, DiscoveRx beta-arrestin luminescence, antagonist mode; stronger effect = lower value; max response, negative = inhibition, %; actives 2.5% (n = 360,000); in the data active = max response below about -50%; inconclusive = no clear call, values can overlap the other calls
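Cells expressing the human receptor were seeded at 1500 cells/well, incubated overnight at 37 degrees C in 5% CO2, then exposed to library compounds with dopamine controls for 90 minutes at 37 degrees C before luminescent detection.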
TGFb inhibitor = blocks TGF-b signaling. HepG2 CAGA-GFP TGF-b/SMAD3 reporter, GFP fluorescence, 18 h; TGF-beta stimulated, 500 pg/mL final. Potency, µM (doses to about 46.1 µM), actives largely listed as inhibitors. actives 1.2% (n = 410,000); note: nearly all actives have a fitted effect of over 65% in size
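HEPG2 CAGA-GFP reporter cells (1000/well, DMEM with 1% FBS) received compounds, then recombinant TGF-beta at 500 pg/mL final for 18 hours at 37 degrees C. Per-cell GFP summed per well was normalised to unstimulated and stimulated DMSO controls before curve fitting.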
Hits are given with their value. Unless noted, calls come from the whole dose curve; as a rule, active = well fitted curve in the direction sought with a large enough effect; inconclusive = small, poorly fitted or top-dose-only effect, or another doubt; inactive = no such curve, though single readings can be large; an effect the other way counts as inactive or inconclusive.

What do the screens show for `CC(C)(C)CNC(CO)C12CC3CC(CC(C3)C1)C2` (centres undefined)?
ATXN viability: inactive; HepG2 tox: inactive; D3 ag: inactive; ATXN2 expr inh: inactive; D3 antag: -54; TGFb inhibitor: inactive

What do the screens show for `CCC1CCc2sc(C(=O)NCc3ccccn3)cc2C1` (centres undefined)?
ATXN viability: inconclusive; HepG2 tox: inactive; D3 ag: inactive; ATXN2 expr inh: inactive; D3 antag: inactive; TGFb inhibitor: inactive

What do the screens show for `CCc1ccc(NC(=O)C2CCCN(S(=O)(=O)c3ccc4c(c3)CC(C)N4C(C)=O)C2)cc1` (centres undefined)?
ATXN viability: inactive; HepG2 tox: inactive; D3 ag: inactive; ATXN2 expr inh: inconclusive; D3 antag: inactive; TGFb inhibitor: inconclusive

What do the screens show for `Cc1nc2ccccc2nc1OCC(=O)NCc1ccc2c(c1)OCO2`?
ATXN viability: inactive; HepG2 tox: inactive; D3 ag: inactive; ATXN2 expr inh: inactive; D3 antag: -65; TGFb inhibitor: inactive

Results for NC1=C(Cl)C(=O)c2ccccc2C1=O ?
ATXN viability: inconclusive; HepG2 tox: 5.62µM; D3 ag: inactive; ATXN2 expr inh: inconclusive; D3 antag: inactive; TGFb inhibitor: inconclusive

What do the screens show for `C=CC[C@H](CC(=O)N(CCO)Cc1ccccc1)C(=O)N[C@@H](COC(=O)[C@@H](CC=C)CC(=O)OC(C)(C)C)Cc1c[nH]c2ccccc12`?
HepG2 tox: inactive; D3 ag: inactive; ATXN2 expr inh: inconclusive; D3 antag: inactive; TGFb inhibitor: inconclusive

What do the screens show for `CC(C)c1cc(-c2n[nH]c(=O)n2-c2ccc3c(ccn3C)c2)c(O)cc1O`?
ATXN2 expr inh: 0.077µM

Results for Cc1ccc2occ(/C=N/NC(=O)[C@@H](N)Cc3ccccc3)c(=O)c2c1 ?
ATXN viability: inactive; HepG2 tox: 10µM; D3 ag: inactive; ATXN2 expr inh: inactive; D3 antag: inactive; TGFb inhibitor: inactive

Results for Cc1c(NC(=O)c2ccc([N+](=O)[O-])o2)cccc1-c1nc2ncccc2o1 ?
ATXN viability: inconclusive; HepG2 tox: 25µM; D3 ag: inactive; ATXN2 expr inh: inconclusive; D3 antag: inactive; TGFb inhibitor: inconclusive

Results for Clc1ccccc1N1CCN(Cc2ccc(Br)o2)CC1 ?
ATXN viability: inconclusive; HepG2 tox: inactive; D3 ag: inactive; ATXN2 expr inh: inactive; D3 antag: -60; TGFb inhibitor: inactive

What do the screens show for `Cc1cccnc1C(c1ccc(F)cc1)N(C)C(=O)C1CCN(CCOc2ccc(Cl)cc2Cl)CC1` (centres undefined)?
ATXN viability: 28.2µM; HepG2 tox: inactive; D3 ag: inactive; ATXN2 expr inh: 31.6µM; D3 antag: -73.6; TGFb inhibitor: inconclusive

What do the screens show for `COc1ccc(OC)c(NC(=O)C2CC(=O)N(CCc3ccccc3)C2)c1` (centres undefined)?
ATXN viability: inconclusive; HepG2 tox: inactive; D3 ag: inactive; ATXN2 expr inh: inactive; D3 antag: inactive; TGFb inhibitor: inactive

What do the screens show for `O=C1C(Cc2ccccc2)Nc2ncnc(N3CCN(c4ccccc4)CC3)c2N1Cc1ccccc1` (centres undefined)?
ATXN viability: inconclusive; HepG2 tox: inactive; D3 ag: inactive; ATXN2 expr inh: inactive; D3 antag: inactive; TGFb inhibitor: inactive

What do the screens show for `C[C@@H]1CN(Cc2ccc3c(c2)CN(C(=O)c2ccc(Oc4ccccc4)o2)CCO3)C[C@H](C)O1`?
ATXN viability: inactive

What do the screens show for `Cc1cc(C)cc(NC(=O)c2ccc(CN3CCc4ccccc4C3)cc2)c1`?
ATXN viability: inactive; HepG2 tox: inactive; D3 ag: inactive; ATXN2 expr inh: inactive; D3 antag: -67; TGFb inhibitor: inactive

Results for CC(=O)Nc1ccc(C2Sc3ccccc3NC3=C2C(=O)c2ccccc23)cc1 (centres undefined) ?
ATXN viability: 16µM; HepG2 tox: inactive; D3 ag: inactive; ATXN2 expr inh: inactive; TGFb inhibitor: inconclusive

What do the screens show for `CCOc1ccc(CNC(=O)c2ccc3c(c2)c(C)c(C)n3Cc2ccccc2)cc1OC`?
HepG2 tox: inactive; D3 ag: inactive; TGFb inhibitor: inactive

What do the screens show for `Clc1ccc(-c2nc3cnccn3c2Nc2ccc3c(c2)OCO3)cc1`?
ATXN viability: inactive; HepG2 tox: inactive; D3 ag: inactive; ATXN2 expr inh: inactive; D3 antag: inactive; TGFb inhibitor: inconclusive

Results for Cc1ccccc1N1C(N)=NC(N)=NC1(C)C ?
ATXN viability: inactive; HepG2 tox: inactive; D3 ag: inactive; ATXN2 expr inh: inactive; D3 antag: inactive; TGFb inhibitor: inactive

Results for CC(Nc1cccc2ccccc12)C(=O)N/N=C/c1ccc([N+](=O)[O-])cc1 (centres undefined) ?
ATXN viability: inactive; HepG2 tox: inactive; D3 ag: inactive; ATXN2 expr inh: inactive; D3 antag: inactive; TGFb inhibitor: inconclusive
